# This is part of a sample that, as a whole, favours compounds with a hit. Of some 83,000 tested, about 20% had one in any assay.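 Activity criterion: percent growth below 10, measured after cells in 96-well plates were exposed to a single compound concentration for 48 hours.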 Activity calls are given as the source filed them.
# System: HL-60(TB) leukemia
# Experiment: NCI-60 one-dose screen, 48 h (100 = growth as untreated, 0 = no growth, -100 = all killed)
# Details: 10 µM unless noted
row,Structure (SMILES),growth
1,C=C1C(=O)O[C@H]2[C@H]1CC/C(COC(=O)/C=C\C(=O)NCc1ccc(Cn3c(=O)sn(-c4ccc(OC)cc4)c3=O)cc1)=C\CC[C@@]1(C)O[C@@H]21,-35.8% (active)
2,CCOC(=O)c1ccc(NC(=O)Nc2nncs2)cc1,5.62% (active)
3,O[C@@H](c1cc(C(F)(F)F)nc2c(C(F)(F)F)cccc12)[C@H]1CCCCN1,59.4% (inactive)
4,COc1cccc2c1O/C(=C\c1c([N+](=O)[O-])ncn1C)C2=O,95.8% (inactive)
5,COc1cc(-c2cc(/C=C/C(=O)c3ccc(Cl)c(Cl)c3)[nH]n2)cc(OC)c1OC,87.3% (inactive)
6,O=C(Nc1ccc(Oc2cccc(Cl)c2)c(Cl)c1)c1cccnc1,6.06% (active)
7,CC1(O)CCC(Nc2cc(-c3ccc(C(F)(F)F)cc3)c(C#N)c3nc4ccccc4n23)CC1 (configuration not stated),63% (inactive)
8,CCN1CCN(c2ccc(Nc3ncnc4c3nnn4CCc3cc(OC)cc(OC)c3)cc2)CC1,87.8% (inactive)
9,O=C(/C=C/c1cccc(B(O)O)c1)c1cccc(B(O)O)c1,-13.8% (active)
10,CCCCOc1ccc(C(C)(C)c2ccc(OCCCC)cc2)cc1,92.5% (inactive)
11,CC1C2CCC(C2)C1COCCOCCO (configuration not stated),108% (inactive)
12,Cn1c(O)c(N=NC(=O)c2cc(-c3ccccc3)on2)c2ccccc21,80.8% (inactive)
13,N#Cc1c(-c2ccccc2)cc(-c2ccccc2)n(CCCCC(=O)O)c1=O,102% (inactive)
14,O=C(O)c1ccccc1Nc1cccc(S(F)(F)(F)(F)F)c1,96.9% (inactive)
15,COc1cc(/C=N/Nc2ncnc3c2c(C)nn3-c2ccc(F)cc2)ccc1O,98.3% (inactive)
16,O=C1Cc2cc(CCN3CCN(c4nsc5ccccc45)CC3)c(Cl)cc2N1,108% (inactive)
17,Cc1cc(N2CCN(c3ccnc4cc(Cl)ccc34)CC2)nc(N2CCOCC2)n1,69.5% (inactive)
18,CCCNC(=O)Oc1ccc(/C(=C(\C)c2ccccc2)c2ccc(OCCCN(C)C)cc2)cc1,65.3% (inactive)
19,Cc1nc2sc(C(=O)Nc3ccc(Cl)cc3)c(N)c2cc1C(O)c1ccccc1 (configuration not stated),2.56% (active)

row,Structure (SMILES),growth
1,O=c1oc2ccc(Br)cc2c(=O)n1-c1ccc(Br)cc1F,-39.1% (active)
2,COc1ccc(CNCCCN2C(=O)c3ccc4c5c(ccc(c35)C2=O)C(=O)N(CCCNCCCCNCCCN)C4=O)c(OC)c1OC,26.2% (inactive)
3,O=S(=O)(CCN1CCOCC1)Nc1cc(-c2ccc3ncnc(Nc4ccc(F)c(Cl)c4)c3c2)cnc1Cl,27.3% (inactive)
4,COc1ccc(-c2nc3sccn3c2-c2ccnc(S(C)(=O)=O)n2)cc1,55.4% (inactive)
5,CCOC(=O)c1cnn(CC(O)c2ccc(F)cc2)c1NC(=O)Nc1ccccc1F (configuration not stated),102% (inactive)
6,O=C(N=c1n(-c2ccccc2)nc2n1CCN2C1=NCCN1C(=O)c1ccc(Cl)cc1)c1ccc(Cl)cc1,51.2% (inactive)
7,CCOC(=O)C1=NN(c2ccc(Cl)cc2)C2C3N(c4ccc(Cl)cc4)N=C(C(=O)OCC)N3c3ccccc3N12 (configuration not stated),-67.8% (active)
8,COc1cc(Nc2cc(O)c3c(=O)cc(-c4ccccc4)oc3c2)cc(OC)c1,-35.7% (active)
9,O=C(O)c1ccc(NCc2cn(-c3ccc(C(F)(F)F)cc3)nc2-c2ccc(C(=O)O)cc2)cc1,104% (inactive)
10,O=S(=O)(Nc1ccc(Cl)c(Cl)c1)c1ccc(-c2cnc(C3CC3)o2)cc1,18.6% (inactive)
11,COc1cc(/C=C/C(=O)c2c(C)nc3ccccc3c2C)ccc1OCCCOc1cc2c(cc1OC)C(=O)N1CCC[C@H]1C=N2,-33% (active)
12,C=C1C(=O)O[C@H]2[C@H]1CC/C(COC(=O)C(=O)c1cn(C)c3ccc(OC)cc13)=C\CC[C@@]1(C)O[C@@H]21,-38.7% (active)
13,CC1(C)NC2=C(C(Nc3cccnc3)N1)C(c1ccc([N+](=O)[O-])cc1)C(C(=O)c1ccc(N=[N+]=[N-])cc1)O2 (configuration not stated),104% (inactive)
14,C/C(=C\CCc1ccoc1)CC/C=C(\C)CCCN1CCOCC1,35.5% (inactive)
15,OCCn1cc(-c2nc(-c3c[nH]c4ncccc34)cs2)c2cc(F)ccc21,60.3% (inactive)
16,Clc1ccc(/C=C/c2cc(N3CCOCC3)c3cc(Cl)c(Cl)cc3n2)cc1,-16.3% (active)
17,CSc1nc2ccc(C)cc2cc1/C=C1/C=C(c2ccccc2)NC1=O,87.4% (inactive)
18,COc1ccc(-c2c3c(N)c4c(nc3nc3c2c(C)nn3-c2ccccc2)CCCC4)cc1,87.2% (inactive)
